Assay results published in PubChem BioAssay (Tox21).
Results filed as inconclusive are left out. Calls of active or inactive are those of the source. Unless noted, calls follow the shape of the dose curve; as a rule, active = well fitted curve in the direction sought with a large enough effect in the repeat runs; inconclusive = weak or mixed curves; inactive = flat fitted curve, though single readings scatter.

Experiments:
[1] = qHTS assay to test for compound auto fluorescence at 535 nm (green) in HEK293 cells (AID 720680)
[2] = qHTS assay to test for compound auto fluorescence at 460 nm (blue) in HEK293 cell free culture (AID 720681)
Procedure, shortened: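 Compounds were added to cell-free DMEM with 10% FBS and fluorescence read directly. The blue channel used 405 nm excitation and 460 nm emission, with triamterene as the reference fluorophore.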

[3] = qHTS assay to test for compound auto fluorescence at 535 nm (green) in HEK293 cell free culture (AID 720682)
Procedure, shortened: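 Intrinsic compound fluorescence is measured in culture medium containing 10% FBS, with excitation at 485 nm and detection at 535 nm, referenced to fluorescein.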

[4] = qHTS assay to test for compound auto fluorescence at 590 nm (red) in HEK293 cell free culture (AID 720683)
Procedure, shortened: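 Cell-free wells of DMEM with 10% FBS received compound, and intrinsic fluorescence was read at excitation/emission 540/590 nm. Values expressed as equivalence to Rose Bengal sodium.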

[5] = qHTS assay to test for compound auto fluorescence at 590 nm (red) in HepG2 cell free culture (AID 720684)
Procedure, shortened: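 Compound was pinned into wells holding MEM with 10% FBS and no cells, and red fluorescence was read at Ex/Em 540/590 nm. Signal is expressed as auto fluorescence equivalency relative to Rose Bengal sodium.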

[6] = qHTS assay to test for compound auto fluorescence at 460 nm (blue) in HepG2 cell free culture (AID 720685)
Procedure, shortened: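 Compound (23 nL) or DMSO pinned into cell-free MEM with 10% FBS; blue fluorescence read at 405/460 nm excitation/emission, expressed as auto-fluorescence equivalency to triamterene.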

[7] = qHTS assay to test for compound auto fluorescence at 535 nm (green) in HepG2 cell free culture (AID 720686)
[8] = qHTS assay to test for compound auto fluorescence at 460 nm (blue) in HepG2 cells (AID 720687)
Procedure, shortened: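 HepG2 cells in MEM with 10% FBS, attached overnight at 37 C, were exposed to compound or DMSO for 1 hr at 37 C, 5% CO2. Blue fluorescence was read at 405/460 nm, with triamterene as reference fluorophore.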

[9] = target: Glucocorticoid receptor (Homo sapiens) (UniProt P04150); experiment: qHTS assay to identify small molecule agonists of the glucocorticoid receptor (GR) signaling pathway (AID 720691; active = well fitted activation curve with a large enough effect in the signal ratio in the repeat runs, not every such curve was filed as active; the % refers to the signal ratio); settings: GR-bla HeLa, beta-lactamase reporter ratio, 18 h; activation: at 62.4 µM (top of the series)
Sequence of Glucocorticoid receptor (Homo sapiens) (P04150 whole entry, looked up): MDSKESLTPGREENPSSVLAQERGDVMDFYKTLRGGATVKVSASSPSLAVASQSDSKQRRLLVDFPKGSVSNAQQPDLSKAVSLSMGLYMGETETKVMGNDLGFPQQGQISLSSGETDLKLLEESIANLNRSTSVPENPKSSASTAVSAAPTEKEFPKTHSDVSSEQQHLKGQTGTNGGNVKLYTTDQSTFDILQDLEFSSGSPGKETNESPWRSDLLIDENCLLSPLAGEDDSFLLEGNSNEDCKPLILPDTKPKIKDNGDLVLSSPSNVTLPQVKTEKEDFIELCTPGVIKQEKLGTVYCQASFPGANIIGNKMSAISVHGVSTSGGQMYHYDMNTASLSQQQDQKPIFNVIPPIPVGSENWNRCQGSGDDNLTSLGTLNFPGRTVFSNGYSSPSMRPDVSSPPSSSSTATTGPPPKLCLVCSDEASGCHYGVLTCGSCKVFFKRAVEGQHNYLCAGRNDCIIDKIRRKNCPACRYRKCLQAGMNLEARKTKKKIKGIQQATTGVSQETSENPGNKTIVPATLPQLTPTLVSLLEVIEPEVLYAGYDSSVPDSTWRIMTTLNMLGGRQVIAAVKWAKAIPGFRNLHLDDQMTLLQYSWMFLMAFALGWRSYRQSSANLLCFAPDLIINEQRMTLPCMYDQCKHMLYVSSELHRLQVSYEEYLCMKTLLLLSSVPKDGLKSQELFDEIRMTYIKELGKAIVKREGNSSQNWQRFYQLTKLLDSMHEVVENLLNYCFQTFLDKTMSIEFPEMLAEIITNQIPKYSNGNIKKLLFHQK
Procedure, shortened: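 Fluorescence intensity from LiveBLAzer B/G FRET substrate (2 h, room temperature) reports beta-lactamase expression driven by the glucocorticoid response element in GR-bla HeLa cells after 18 h compound exposure at 37 C.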

Measured: Potency

NC[C@@H]1CC[C@@H](N)[C@@H](O[C@H]2[C@H](O)[C@@H](O[C@H]3O[C@H](CO)[C@@H](O)[C@H](N)[C@H]3O)[C@H](N)C[C@@H]2N)O1
inactive: all assays above

O=C1CCC(c2ccc(-n3ccnc3)cc2)=NN1
inactive: all assays above

COc1cc2c(c(OC)c1OC)-c1c(cc3c(c1OC)OCO3)C[C@@H](C)[C@](C)(O)C2
inactive: all assays above

NC(N)=NCc1cccc(I)c1
inactive: all assays above

O=C(CCN1CCC(c2ccccc2)C1)c1ccc2c(c1)OCCO2 (stereo unspecified)
inactive: all assays above

CC[C@H]1OC(=O)C[C@@H](O)[C@H](C)[C@@H](O[C@@H]2O[C@H](C)[C@@H](O)[C@H](N(C)C)[C@H]2O)[C@@H](CCN2C[C@H](C)C[C@H](C)C2)C[C@@H](C)C(=O)/C=C/C(C)=C/[C@@H]1CO[C@@H]1O[C@H](C)[C@@H](O)[C@@H](OC)[C@H]1OC
inactive: all assays above

C=CC[N@@+]12CC[C@@]34c5ccccc5N5/C=C6/[C@H]7C[C@H]8[C@@]9(CC[N@@+]8(CC=C)C/C7=C/CO)c7ccccc7N(/C=C(/[C@@H](C[C@@H]31)/C(=C\CO)C2)[C@H]54)[C@@H]69
inactive: all assays above

O=P(O)(O)C(O)(Cn1ccnc1)P(=O)(O)O
inactive: all assays above

Cc1ncc(C[n+]2csc(CCOP(=O)(O)O)c2C)c(N)n1
inactive: all assays above

N=C(N)n1cccn1
inactive: all assays above

O=C(Nc1ccccc1)c1cc(Cl)ccc1O
inactive: all assays above

O=P(O)(O)CP(=O)(O)O
inactive: all assays above

N[C@H](CO)C(=O)O
inactive: all assays above

C[C@H]1O[C@@H](O[C@H]2CC[C@@]3(C)[C@H](CC[C@@H]4[C@@H]3C[C@@H](O)[C@]3(C)[C@@H](C5=CC(=O)OC5)CC[C@]43O)C2)C[C@H](O)[C@@H]1O[C@H]1C[C@H](O)[C@H](O[C@H]2C[C@H](O)[C@H](O[C@@H]3O[C@H](CO)[C@@H](O)[C@H](O)[C@H]3O)[C@@H](C)O2)[C@@H](C)O1
inactive: all assays above

Cc1cc(F)ccc1-c1cc(N2CC[C@@H](O)[C@H]2CO)ncc1N(C)C(=O)C(C)(C)c1cc(C(F)(F)F)cc(C(F)(F)F)c1
not listed: [9]
inactive: all other assays above

CCCCCCCC[N+](C)(C)CCCCCCCC
inactive: all assays above

CS(=O)(=O)c1ccc([C@@H](O)[C@@H](COC(=O)CN)NC(=O)C(Cl)Cl)cc1
not listed: [9]
inactive: all other assays above
